Here are results for 23 molecules from PubChem BioAssay.

Where “and” joins values, the source holds several entries; their conditions need not be identical. Equal values may be shown once. Calls of active or inactive are those of the source.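 Rule for the calls, unless noted: active = compounds whose cell count with miR-34 switched on is under 0.7 times the count with it off; inactive = the rest.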

Usually remaining activity stands for the signal under treatment as a percentage of the control signal.

For test [1], the system named is Aerobactin synthetase IucA (Klebsiella pneumoniae). The test can be described thus: IucA aerobactin synthetase inhibitors, biochemical, Tocris library, absorbance (AID 1345561; call rule not given here;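 note: 100% = enzyme without compound and 0% = no enzyme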). The conditions noted are these: purified IucA enzyme assay, absorbance (OD) read-out; stronger effect = lower value;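 tested at 8 µM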.
Test [2] in a line: sensitizers of A549 cells to miR-34 induction, primary screen, imaging, A549 dox-inducible miR-34, nuclei and caspase counts (AID 1347080). To be noted: A549 miR-34 inducible, Hoechst nuclei count, 48 h.
A short description of test [3]: viability rescue of complex I mutant cybrids, primary screen, cell-based, galactose medium, ATP luminescence (AID 1645843;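 active = z-score of at least 1.8 in each of two replicates, scored against plate mean and spread of sample wells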;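 note: positive z means more ATP and so rescue of galactose-driven cybrid death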). To be noted: complex I mutant cybrid cells, 72 h, stronger effect = higher value.
The mark [4] stands for this setting: stronger effect = lower value, cell number ratio, induced over uninduced.
[5] abbreviates: measured here: relative caspase fold change +Dox/-Dox.
Where [6] appears, read: measured here: total cells with miR-34 induction, stronger effect = lower value.
Setting [7] is: measured here: total cells without miR-34 induction.

`CN1CCN(C2=Cc3ccccc3Oc3ccc(Cl)cc32)CC1`: in test [1], the remaining activity is 104% (inactive). Further, the results for the fold change in test [2] (setting [4]) and in test [2] (setting [5]) were 0.963 (inactive) and 0.764, respectively. Moreover, the cell count in test [2] (setting [6]) is 6800; in test [2] (setting [7]), 7060. Moreover, in test [3], the z-score was -0.9 (inactive).

For the molecule `CC(C)C[C@H](NC(=O)N1CCCCCC1)C(=O)N[C@H](Cc1cn(C)c2ccccc12)C(=O)N[C@H](Cc1ccccn1)C(=O)O`, the remaining activity in test [1] is 87.9% (inactive). The fold change in test [2] (setting [4]) is 0.819 (inactive); in test [2] (setting [5]), 0.926. Moreover, the cell count in test [2] (setting [6]) was 7880; in test [2] (setting [7]), 9620. Also, in test [3], the z-score was 1.25 (inactive).

Regarding `O=S(=O)(c1cccc2cnccc12)N1CCNCC1`, the remaining activity in test [1] is 125% (inactive). The fold change is 1.05 (inactive) in test [2] (setting [4]) and 0.794 in test [2] (setting [5]). Moreover, the cell count in test [2] (setting [6]) amounted to 9210; in test [2] (setting [7]), 8760. Besides, the z-score in test [3] is -0.56 (inactive).

Turning to `O=C1C=CC(=O)C2=C1C1c3ccccc3C2c2ccccc21`, the remaining activity in test [1] was 104% (inactive). Further, the fold change was 0.889 (inactive) in test [2] (setting [4]) and 1.44 in test [2] (setting [5]). Also, the cell count in test [2] (setting [6]) came to 6130; in test [2] (setting [7]), 6900. The z-score in test [3] was -0.705 (inactive).

As for `CS(=O)(=O)c1ccc(Cn2c3c(c4cc(F)cc(F)c42)CCCC3CC(=O)O)cc1` (stereo not drawn), the remaining activity in test [1] was 110% (inactive). Moreover, the values for the fold change in test [2] (setting [4]) and in test [2] (setting [5]) were 0.908 (inactive) and 0.675, respectively. The cell count amounted to 8590 in test [2] (setting [6]) and 9460 in test [2] (setting [7]). Also, the z-score in test [3] is 0.655 (inactive).

As for `CC1(C)Oc2ccc(C#N)cc2[C@H](N2CCCC2=O)[C@H]1O` (racemic), the remaining activity in test [1] was 116% (inactive). In addition, the fold change was 0.905 (inactive) in test [2] (setting [4]) and 1.25 in test [2] (setting [5]). For the same molecule, the cell count worked out at 8970 in test [2] (setting [6]) and 9900 in test [2] (setting [7]). Also, the z-score in test [3] is 0.155 (inactive).

Turning to `CC(C)n1nnc2cc(C(=O)O)ccc21`, in test [1], the remaining activity is 115% (inactive). Moreover, the fold change was 0.911 (inactive) in test [2] (setting [4]) and 1.97 in test [2] (setting [5]). The cell count in test [2] (setting [6]) was determined as 7770; in test [2] (setting [7]), 8530. Besides, in test [3], the z-score was 0.275 (inactive).

With `CC1=C(/C=C/C(=C/C=C/C(C)=C/C(=O)O)c2ccc(C)cc2)C(C)(C)CCC1`, the remaining activity in test [1] was 105% (inactive). The fold change in test [2] (setting [4]) was 0.936 (inactive); in test [2] (setting [5]), 1.77. The cell count stood at 6950 in test [2] (setting [6]) and 7420 in test [2] (setting [7]). Moreover, in test [3], the z-score is 0.99 (inactive).

On to `NC(C(=O)O)c1ccc(C(=O)O)c(O)c1` (stereo not drawn), for which, in test [1], the remaining activity is 93.9% (inactive). The fold change in test [2] (setting [4]) is 0.966 (inactive); in test [2] (setting [5]) it was 1.12. The figures for the cell count in test [2] (setting [6]) and in test [2] (setting [7]) were 9030 and 9350, respectively. The z-score in test [3] was -0.31 (inactive).

With `C[C@@]1(O)[C@H](O)[C@@H](CO)O[C@H]1n1cnc2c(NC3CCCC3)nc(Cl)nc21`, the remaining activity in test [1] was 118% (inactive). For the same molecule, the fold change was 1.01 (inactive) in test [2] (setting [4]) and 1.12 in test [2] (setting [5]). For the same molecule, the values for the cell count in test [2] (setting [6]) and in test [2] (setting [7]) were 7690 and 7600, respectively. Besides, in test [3], the z-score is 0.755 (inactive).

In the case of `O=C(Nc1ccc(C(F)(F)F)cn1)N1CCN(c2ncccc2C(F)(F)F)CC1`, in test [1], the remaining activity was 86.8% (inactive). Further, the figures for the fold change in test [2] (setting [4]) and in test [2] (setting [5]) were 0.952 (inactive) and 1.39, respectively. Also, the cell count turned out to be 6230 in test [2] (setting [6]) and 6540 in test [2] (setting [7]). Further, in test [3], the z-score is -0.475 (inactive).

On to `Oc1ccc(-c2c(-c3ccccc3)nn3c(C(F)(F)F)cc(C(F)(F)F)nc23)cc1`, for which, in test [1], the remaining activity was 95% (inactive). The fold change is 0.915 (inactive) in test [2] (setting [4]) and 2.74 in test [2] (setting [5]). The cell count in test [2] (setting [6]) was found to be 8170; in test [2] (setting [7]), 8930. Further, the z-score in test [3] is 0.225 (inactive).

`CCCCCCCCCCCCCCCC(=O)C(F)(F)F`: the remaining activity in test [1] is 108% (inactive). The fold change is 1.01 (inactive) and 0.961 (inactive) in test [2] (setting [4]); 0.782 and 1.06 in test [2] (setting [5]). Moreover, the cell count was 5680 and 8900 in test [2] (setting [6]); 5630 and 9260 in test [2] (setting [7]). The z-score in test [3] is -0.105 (inactive).

On to `CCn1c(=O)[nH]c2ccccc21`, for which the remaining activity in test [1] is 111% (inactive). The figures for the fold change in test [2] (setting [4]) and in test [2] (setting [5]) were 0.854 (inactive) and 1.07, respectively. Further, the cell count in test [2] (setting [6]) is 7770; in test [2] (setting [7]) it was 9100. In test [3], the z-score was -0.455 (inactive).

Take `CCOC(=O)C1=C(C)NC(c2ccccc2)=C(C(=O)OCc2ccc([N+](=O)[O-])cc2)C1C#Cc1ccccc1` (stereo not drawn): the remaining activity in test [1] was 124% (inactive). For the same molecule, the fold change is 0.924 (inactive) in test [2] (setting [4]) and 0.543 in test [2] (setting [5]). Further, the cell count was determined as 7910 in test [2] (setting [6]) and 8560 in test [2] (setting [7]). Besides, the z-score in test [3] was 0.3 (inactive).

Regarding `O=C(Nc1cccc2cccnc12)c1ccc(N2C(=O)[C@@H]3[C@H](C2=O)[C@@H]2C=C[C@H]3C2)cc1`, the remaining activity in test [1] is 115% (inactive). Moreover, the fold change in test [2] (setting [4]) is 1 (inactive); in test [2] (setting [5]), 0.754. In addition, the cell count in test [2] (setting [6]) worked out at 6560; in test [2] (setting [7]), 6550. Also, the z-score in test [3] is -0.025 (inactive).

Take `O=Nc1ccc(O)c2ncccc12`: the remaining activity in test [1] was 118% (inactive). Further, the fold change in test [2] (setting [4]) is 1.09 (inactive); in test [2] (setting [5]), 1.32. The values for the cell count in test [2] (setting [6]) and in test [2] (setting [7]) were 2920 and 2670, respectively. Further, in test [3], the z-score is -1.02 (inactive).

As to `Cc1ccc(OC[C@@H](O)[C@H](C)NC(C)C)c2c1CCC2`, in test [1], the remaining activity was 82.6% (inactive). The fold change was 0.94 (inactive) in test [2] (setting [4]) and 1.07 in test [2] (setting [5]). Moreover, the cell count was 8280 in test [2] (setting [6]) and 8800 in test [2] (setting [7]). Also, the z-score in test [3] was -0.36 (inactive).

With `OC[C@H]1O[C@@H](n2cnc3c(N[C@H]4CCC[C@@H]4O)ncnc32)[C@H](O)[C@@H]1O`, the remaining activity in test [1] was 116% (inactive). Moreover, the fold change in test [2] (setting [4]) is 0.959 (inactive); in test [2] (setting [5]) it was 0.92. Also, the cell count stood at 8820 in test [2] (setting [6]) and 9190 in test [2] (setting [7]). Also, in test [3], the z-score was 0.09 (inactive).

For the molecule `O=C1C(c2ccccn2)=[N+]([O-])c2ccccc21`, the remaining activity in test [1] was 123% (inactive). For the same molecule, the fold change was 0.941 (inactive) in test [2] (setting [4]) and 0.616 in test [2] (setting [5]). The figures for the cell count in test [2] (setting [6]) and in test [2] (setting [7]) were 8260 and 8780, respectively. Moreover, the z-score in test [3] is -0.62 (inactive).

Take `O=[N+]([O-])c1cccc2c[nH]nc12`: the remaining activity in test [1] was 110% (inactive). Moreover, the fold change in test [2] (setting [4]) is 0.915 (inactive); in test [2] (setting [5]), 0.873. Also, the cell count is 7800 in test [2] (setting [6]) and 8520 in test [2] (setting [7]). Moreover, the z-score in test [3] is -0.1 (inactive).

For the molecule `Cc1nn(C)c2nc(NNC(=O)Nc3cc(Cl)nc(Cl)c3)cc(C(C)C)c12`, the remaining activity in test [1] was 121% (inactive). The fold change was 0.867 (inactive) and 1.06 (inactive) in test [2] (setting [4]); 1.04 and 1.03 in test [2] (setting [5]). Besides, the cell count in test [2] (setting [6]) was 5060 and 4050; in test [2] (setting [7]), 5840 and 3820. The z-score in test [3] is -0.55 (inactive).

Regarding `O=C(/C=C/c1ccccc1)NC(NC(=S)Nc1cccc2cccnc12)C(Cl)(Cl)Cl` (stereo not drawn), the remaining activity in test [1] is 124% (inactive). For the same molecule, the fold change in test [2] (setting [4]) was 1.01 (inactive); in test [2] (setting [5]), 1.71. Besides, the cell count was found to be 4630 in test [2] (setting [6]) and 4560 in test [2] (setting [7]). Moreover, the z-score in test [3] was -0.47 (inactive).
